# Measurements: PubChem BioAssay (NCI)
# The panel holds about 83,000 compounds, 20% with a hit somewhere; the sample as a whole holds those more often.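 Testing used 96-well plates and a 48-hour single-concentration exposure. Example: -40 means 40% of the starting cells died.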 Unmarked numbers belong to inactive results. The source made the active and inactive calls. Rule for the calls: active = growth percent below 10; inactive = the rest.
# How the values were obtained:
# Assay in all cases: NCI-60 one-dose screen, 48 h (100 = growth as untreated, 0 = no growth, -100 = all killed)
# Details in all cases: 10 µM unless noted
# T-47D breast = test system: T-47D breast
# BT-549 breast = test system: BT-549 breast
# MDA-MB-435 melanoma = test system: MDA-MB-435 melanoma
# SW-620 colon = test system: SW-620 colon
# MCF7 breast = test system: MCF7 breast
# HCT-116 colon = test system: HCT-116 colon
# HCC-2998 colon = test system: HCC-2998 colon
# KM12 colon = test system: KM12 colon
Compound,growth (T-47D breast),growth (BT-549 breast) [%],growth (MDA-MB-435 melanoma) [%],growth (SW-620 colon) [%],growth (MCF7 breast),growth (HCT-116 colon),growth (HCC-2998 colon),growth (KM12 colon) [%]
O=C1Nc2ccc(Cl)cc2/C1=C/c1ccc(OCc2ccc(F)cc2)cc1,102%,107,93,102,84.6%,88.5%,102%,98.8
C=CCn1c(SCC(=O)Nc2cccc(C(=O)/C=C/c3ccc(Br)cc3)c2)nc2ccccc2c1=O,76%,45.8,86.9,76.3,26.6%,8.62% (active),93.8%,81.3
CS(=O)(=O)c1nccc(-c2c(-c3ccc(F)c(OCc4ccc(F)cc4)c3)nc3sccn23)n1,-18.7% (active),69.8,97.3,88.2,-6.26% (active),90.2%,-63.6% (active),41.5
